# FLuc modulator = inhibits or activates purified firefly luciferase, miR-21 counter-screen. purified FLuc, Km substrates, luminescence inhibition. AID 588342. Potency, µM (series often up to 57.5 µM), without a hit: at the top dose activity change, negative = inhibition, hits mostly inhibitors. 360,000 compounds, 6.9% hits. P08659;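 further: plate controls were vehicle for no effect and reference inhibitor for full effect; nearly all actives have a fitted effect of over 55% in size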
# Target sequence (P08659 whole entry, looked up): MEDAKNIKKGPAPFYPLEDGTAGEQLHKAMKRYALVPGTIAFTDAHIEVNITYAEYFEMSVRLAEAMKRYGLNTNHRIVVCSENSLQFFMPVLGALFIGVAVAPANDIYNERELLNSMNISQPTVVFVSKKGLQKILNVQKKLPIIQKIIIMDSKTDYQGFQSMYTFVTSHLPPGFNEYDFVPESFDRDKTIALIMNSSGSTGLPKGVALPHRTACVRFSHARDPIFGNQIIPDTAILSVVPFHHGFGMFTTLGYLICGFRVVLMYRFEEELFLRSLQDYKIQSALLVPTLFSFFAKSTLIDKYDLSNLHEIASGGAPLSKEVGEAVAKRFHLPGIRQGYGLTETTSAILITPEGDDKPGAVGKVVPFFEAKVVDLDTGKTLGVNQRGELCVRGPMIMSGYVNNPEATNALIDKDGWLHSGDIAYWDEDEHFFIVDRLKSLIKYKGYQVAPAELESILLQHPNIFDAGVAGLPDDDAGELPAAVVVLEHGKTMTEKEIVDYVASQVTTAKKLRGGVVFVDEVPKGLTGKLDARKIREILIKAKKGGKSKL
#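 Purified P. pyralis luciferase (10nM final) with 10uM D-luciferin and 10uM ATP (Km levels) in 50mM Tris acetate pH 7.5, 10mM Mg acetate, 0.01% Tween-20, 0.05% BSA; qHTS 6-point titration, ~60 µM downward; luminescence read.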
# SMN2 splice up = SMN2 splice variant enhancement; 210,000 compounds, 2.8% hits; HEK293 SMN2-luciferase splicing reporter, luminescence, 30-36 h; Potency, µM (top dose mostly 46.1 µM), for the others: at the top dose activity change, positive = activation, hits mostly activators; further: % of control where 0% means no effect; nearly all actives have a fitted effect of over 55% in size
#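 qHTS luciferase splicing reporter: luminescence rises when SMN2 exon 7 is included in transfected HEK293 cells. Compound exposure lasted 30-36 h at 37C, with 4.5 mM final sodium butyrate as control, followed by a ONE-Glo read.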
# NPC1 promoter act = activators of NPC1 promoter; Huh7 NPC1 promoter luciferase reporter, 24 h; Potency, µM (highest dose often 9.22 µM), for the others: top-dose activation, usual class: activators; 320,000 compounds, 2.4% hits; AID 485313; further: % of control where 0% means no effect; nearly all actives have a fitted effect of over 60% in size
#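 Luminescence from an NPC1 promoter-driven luciferase reporter in stably transfected Huh7 cells was measured after 24 h compound treatment at 37 °C, followed by 10 min ambient incubation with luciferase detection reagent.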
# Rab9 promoter act = Rab9 promoter activation. Huh7 Rab9 promoter-luciferase reporter, luminescence, 24 h. Potency, µM (doses to about 9.22 µM), for inactives: at the top dose activation, negative = inhibition, most hits filed as activators. 320,000 compounds, 2.8% hits; further: % of control where 0% means no effect; nearly all actives have a fitted effect of over 60% in size
#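 Luminescence from Amplite-detected luciferase (10 minutes, ambient) reports Rab9 promoter activation. Before that, stable Rab9-luciferase Huh7 cells (1500/well, reduced-serum OP-MEM I plus 10% FBS) were exposed to compound for 24 hours at 37C.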
# ELG1 genotoxic = inducers of genotoxicity in HEK293T ELG1-luciferase cells; HEK293T ELG1-luciferase reporter, luminescence, 16 h; 330,000 compounds, 1.3% hits; Potency, µM (top dose mostly 46 µM), for inactives: top-dose activity change, positive = activation, most hits filed as activators; further: % of control where 0% means no effect; nearly all actives have a fitted effect of over 60% in size
#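 After overnight (16 hr) compound treatment at 37 °C, ELG1-luciferase HEK293T cells were lysed with ONE-Glo; luminescence quantified 30 min later at room temperature.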
# ELG1 DNA repair = ELG1-dependent DNA repair inhibition. HEK293T ELG1-luciferase reporter, luminescence, 16 h; DNA damage induced by 5-fluorouridine. Potency, µM (top dose mostly 46.1 µM), for inactives: at the top dose activity change, negative = inhibition, usual class: inhibitors. 330,000 compounds, 2.3% hits; further: on the % scale 0 is the no-effect control and ±100 the full control effect; nearly all actives have a fitted effect of over 55% in size
#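 Overnight (16 hr) co-exposure of 2,000 cells/well to 5-fluorouridine and compound at 37 °C preceded detection. Luciferase was quantified via ONE-Glo luminescence; loss of signal denotes inhibition.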
# An asterisk follows results filed as active; u = inconclusive; x = not tested or not shown; [ ] = another dose, or the depositor's remark. Only some compounds are listed: those with a hit (about 9.4% of all), similar ones and a draw of the others. The call rests on the fitted dose curve; in most records, active means well fitted curve in the direction sought with a large enough effect; inconclusive means small, poorly fitted or top-dose-only effect, or another doubt; inactive means no such curve, though single readings can be large; an effect the other way counts as inactive or inconclusive. Potency means the concentration at half of the fitted maximal effect.
SMILES,FLuc modulator,SMN2 splice up,NPC1 promoter act,Rab9 promoter act,ELG1 genotoxic,ELG1 DNA repair
CCN(c1ccccc1)S(=O)(=O)c1nnc(NC(=O)CC(C)C)s1,2%,x,-2%,-3%,-1%,5%
COc1ccc(C(=O)CCNc2cccc(Cl)c2)cc1,u,u,u,3.5µM*,u,u
O=C(Nc1nc2cc(Cl)ccc2s1)C1CCCN(S(=O)(=O)c2cccc3cccnc23)C1 (stereo not drawn),-2%,-12%,-5%,-7%,-16%,16µM*
O=c1cc(COc2ccccc2Cl)nc2scc(-c3ccccc3)n12,u,-4%,x,x,x,x
O=C(NNC(=O)c1ccccc1OCc1ccc(F)cc1)c1ccccc1O,27µM*,x,-28%,-37%,-2%,2.3µM*
COC(=O)c1ccsc1NC(=O)CN1CCN(c2ccc(F)cc2)CC1,3%[2.3 µM],-14%,-1%,-1%,-11%,u
CC(C)(C)c1ccc(C(=O)NCCCNC(=O)c2ccco2)cc1,15µM*,x,-4%,1%,2%,0%
Cc1nn(C(C)(C)C)c(OC(=O)c2cccc(F)c2)c1Sc1ccccc1,-2%,-7%,x,x,x,x
COc1ccc(NC(=O)c2cccs2)c([N+](=O)[O-])c1,u,20%,u,4µM*,u,u
Cc1cccc(OC(=O)c2cccnc2)c1,0%,x,-3%,0%,1%,0%
CC(C)CC(=O)Nc1c(C(=O)N2CCN(c3ccccc3F)CC2)oc2ccccc12,-15%,x,x,x,x,x
O=C(O)c1ccc(-c2nc(-c3cccc(C(F)(F)F)c3)cs2)cc1,u,2%,24%,-2%,4%,u
Cc1ccc(S(=O)(=O)C(CNC(=O)C(=O)NCCc2ccc(F)cc2)c2cccs2)cc1 (stereo not drawn),-3%,x,x,x,x,x
N=c1ccn(CC(=O)c2ccc(-c3ccccc3)cc2)cc1,-1%,x,-43%,-54%,-10%,u
COc1ccc(NC(=O)c2ccc3c(c2)CCN3S(=O)(=O)c2ccc(C)cc2)cc1Cl,-7%,3%,x,x,x,x
COc1cccc(CCNC(=O)c2ccc(Cn3c(SCc4ccccc4)nc4cccnc43)cc2)c1,9.5µM*,-17%,x,x,x,x
O=C(CC(=O)c1cc(Cl)ccc1O)c1ccccc1,u,-57%,u,u,u,u
COc1ccc(CCNC(=O)/C(C#N)=C2\N=C(NC(=O)c3ccco3)c3ccccc32)cc1,3%,x,-3%,-1%,-5%,7.3µM*
Cc1cc(O)c(NC(=O)c2ccco2)cc1C,30µM*,11µM*,26%,27%,u,u
CCn1c(C(=O)NC2CCC(C)CC2)cc2sccc21 (stereo not drawn),15µM*,x,3.5µM*,u,u,u
CCc1ccc(C(=O)COC(=O)C(NC(=O)C2CCC(C)CC2)C(C)C)cc1 (stereo not drawn),1.7µM*,-6%,x,x,x,x
CCCOc1ccc(C(=O)Nc2cccc(NC(=O)c3cccc(Cl)c3)c2)cc1,12µM*,29%,x,x,x,x
CC(C)(C)c1nc2sc3c(c2c(=O)o1)CCCC3,-7%,3%,1%,2%,3%,u
FC(F)(F)c1cccc(N2CCN(C(=S)NCC3CCCO3)CC2)c1 (stereo not drawn),-4%,-69%,-8%,-9%,-3%,21µM*
Cc1cc(/C=N/NC(=O)C(O)(c2ccccc2)c2ccccc2)c(C)n1-c1ccccc1,u,u,-4%,-1%,-3%,9%
SMILES,FLuc modulator,SMN2 splice up,NPC1 promoter act,Rab9 promoter act,ELG1 genotoxic,ELG1 DNA repair
CC(=O)c1cccc(NC(=O)c2cc(C(C)C)on2)c1,6.7µM*,u,0.63µM*,4.5µM*,9.2µM*,u
CCc1ccc(NCc2cc3cc(OC)c(OC)cc3n(CC(=O)Nc3cc(C)ccc3C)c2=O)cc1,3%,x,x,x,x,x
Cc1ccccc1-c1n[nH]c(=S)n1/N=C/c1c(C)nn(-c2ccccc2)c1C,1%,14µM*,-2%,0%,-9%,0%
Cc1ccc(CNC(=O)CN2c3cccc4cccc(c34)S2(=O)=O)cc1,15µM*,x,1%,-5%,0%,-18%
CC1CCc2onc(C(=O)N3CCN(c4cccc(C(F)(F)F)c4)CC3)c2C1 (stereo not drawn),-10%,x,x,x,x,x
COc1ccccc1-c1nnc(C2CCN(S(=O)(=O)c3ccccc3)CC2)o1,4%,2%,x,x,x,x
Cc1ccccc1Cn1ccc(NC(=O)CCSc2nc(-c3ccco3)cc(C(F)(F)F)n2)n1,10%,u,-1%,-6%,-4%,u
O=C1CCN(CCc2ccccc2)CCN1[C@H](CSc1ccccc1)c1ccccc1,u,x,12%,8%,1%,8%
CC(=O)Nc1ccc(C(=O)COC(=O)c2c(C)noc2C)c(F)c1,u,x,0%,-3%,0%,2%
Cc1nc2ccc(S(=O)(=O)Nc3cccc(-c4nc5cccnc5s4)c3)cc2s1,-20%,-29%,-4%,-6%,-1%,3%
COC(=O)[C@@H](NC(=O)N1CCc2nc(-c3ccc(OC)cc3C)c3c(c2C1)CO[C@@H](c1ccccc1)C3)C(C)C,x,0%[9.22 µM],x,x,x,x
Oc1c(Br)cc(Br)cc1-c1nc2ccccc2s1,7.6µM*,-4%,x,x,x,x
O=C(Cn1cnc2c(cnn2-c2ccccc2)c1=O)Nc1cc(S(=O)(=O)N2CCOCC2)ccc1Cl,-28%,-37%,-1%,-2%,-5%,23µM*
Cc1nc2ccn(Cc3cccs3)c(=O)c2cc1C(=O)N1CCN(c2ccccc2)CC1,-3%,x,x,x,x,x
Cc1ccc(C(=O)Sc2cccccc2=O)cc1,3µM*,x,-39%,-52%,6.5µM*,u
COc1ccc(NC(=O)CNC(=O)c2nn(-c3ccc(OC)c(OC)c3)c(=O)c3ccccc23)c(OC)c1,-2%,x,0%,4%,0%,u
Cc1cc(Cl)c2oc(C(=O)N3CCN(c4cccc(C)n4)CC3)c(C)c2c1,15µM*,x,3.5µM*,u,u,0%
Fc1ccc2c(c1)-c1c(cnc3cc(-c4ccc(Cl)cc4)nn13)CO2,1%,6%,x,x,x,x
O=C(O)c1ccc2c(c1)C(=O)N(c1ccc(OCc3ccccc3)cc1)C2=O,1%,x,-1%,-5%,2%,7%
Cc1nnc(C)n1/N=C/c1ccc(-c2ccccc2Cl)o1,-13%,x,-2%,1%,23µM*,u
COc1ccc(S(=O)(=O)/N=C2\C=C(Nc3ccc(O)cc3)C(=O)c3ccccc32)cc1,u,x,-46%,-54%,-33%,5.8µM*
CCN(CC)S(=O)(=O)c1ccc(C(=O)OCC(=O)Nc2ccc(-c3nc4ccc(C)cc4s3)cc2)cc1,2.7µM*,1µM*,0.4µM*,0.45µM*,1.6µM*,u
O=C(O)/C=C/c1ccc([N+](=O)[O-])o1,3%,6%,-4%,-4%,0%,u

# Bioassay records deposited in PubChem BioAssay by National Center for Advancing Translational Sciences (NCATS).
